Hit rate of the full screen: of about 370,000 compounds, about 3,300 (0.89%) were called active. This is one part of a sample in which actives are shown more often than they occur.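 Rule for the calls: active = activation above the mean of all tested compounds plus 3 SD, computed per campaign excluding outliers beyond control limits (cut at about 13% in these data); inactive = the rest.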

Kallikrein-7 (Homo sapiens), sequence (P49862 whole entry, looked up): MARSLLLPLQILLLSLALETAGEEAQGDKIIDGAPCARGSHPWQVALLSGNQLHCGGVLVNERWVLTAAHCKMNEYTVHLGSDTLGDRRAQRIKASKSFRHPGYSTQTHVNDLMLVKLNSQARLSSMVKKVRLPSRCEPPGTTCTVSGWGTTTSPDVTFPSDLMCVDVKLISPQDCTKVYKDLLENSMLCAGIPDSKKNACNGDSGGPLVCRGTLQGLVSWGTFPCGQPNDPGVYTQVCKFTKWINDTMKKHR

This experiment addresses Kallikrein-7 (Homo sapiens) (UniProt P49862). Description: proKLK7 zymogen activators, primary screen, biochemical, fluorescence intensity (AID 652039). The conditions noted are these: purified proKLK7, EDANS-DABCYL substrate fluorescence; at 7 µM; active compounds read high; 100% is mature enzyme control, 0% vehicle.
Regarding `CCOC(=O)[C@]12CCCC3=C1N(CCC3)C(=O)[C@@H](CC(=O)N1CCSCC1)C2`, the activation was -0.2% (inactive).

Take `CCOC(=O)[C@]12CCCC3=C1N(CCC3)C(=O)[C@@H](CC(=O)NCc1cccs1)C2`: the activation is -0.54% (inactive). As for `CN(CCc1ccccc1)C(=O)Cn1nc(-c2ccccc2)ccc1=O`, the activation is -0.3% (inactive).

Regarding `CCCc1cc(=O)oc2c(C)c(OC(C)C(=O)NCC(O)c3ccccc3)ccc12` (centres undefined), the activation is -0.01% (inactive). The value for `COc1ccc(CCNC(=O)Nc2ccc3c(c2)c(=O)n(C)n3C)cc1OC` was 33.7% (active). The figure for `COc1cccc(NC(=O)CN(C)C(=O)c2ccccc2CCc2ccccc2)c1` is 0.07% (inactive). As to `O=C(CN1CCC(NC(=O)NCc2ccccc2)CC1)Nc1ccc2c(c1)OCCO2`, the activation is 0.32% (inactive).

With `O=C(CSc1ncccn1)NC(=O)NCc1ccccc1`, the activation is -0.82% (inactive).

As to `COc1ccc(C#CCNCc2ccc(OC)cc2OC)cc1`, the activation is 0.52% (inactive). The figure for `CC(OC(=O)c1ccccc1NCCO)C(=O)Nc1ccnn1C(C)C` (centres undefined) is 32.9% (active); for `CC1CCN(C(=O)Cn2cc(C(=O)c3ccco3)c3ccccc32)CC1` it is 0.78% (inactive).

On to `CC(=O)N1C(=O)C2(Nc3ccccc3N2)c2ccccc21`, for which the activation is -5.83% (inactive). Regarding `COc1ccc(OC)c(Cc2cnc3nc(N)nc(N)c3c2C)c1`, the activation is -0.29% (inactive). With `CC(=O)C[C@@H]1OC[C@H](C)N1S(=O)(=O)c1ccc(C)cc1`, the activation is -0.26% (inactive). For the compound `FC(F)(F)c1cccc(Cn2ccc3ccc(-c4ccc5ccn(Cc6ccccc6)c5c4)cc32)c1`, the activation was -1.25% (inactive).

As to `COc1cc2[nH]c(=O)n(CCC(=O)NC3CCN(Cc4ccccc4)CC3)c(=O)c2cc1OC`, the activation is -1.29% (inactive). For the compound `CN(C(N)=NC(=O)/C=C/c1ccccc1)C(C#Cc1ccccc1)Cc1ccccc1` (centres undefined), the activation was -0.15% (inactive).

`COc1ccc2c(c1)CCc1c(C(=O)N3CCCC3)noc1-2`: the activation was 0.01% (inactive). The value for `COC(=O)Cc1cc(=O)oc2c(C)c(O)ccc12` was 66% (active).

Regarding `CCOC(=O)[C@]12CCCCC/C=C\1N(Cc1ccc(OC)cc1)C(=O)[C@H]2CC(=O)NCc1ccc(C)o1`, the activation was 0.76% (inactive). As to `COc1ccccc1C(=O)Nn1c(-c2cccs2)nc2ccccc2c1=O`, the activation is -0.4% (inactive).

With `CC(C)CNC(=O)OCc1cn(Cc2ccc(F)cc2)nn1`, the activation is -0.65% (inactive). Regarding `CN1CCCc2cc(C#N)c(=O)[nH]c21`, the activation is 60% (active). Take `COC(=O)[C@]12C[C@H](CC(=O)NCCCN3CCCC3=O)C(=O)N(CCc3ccc(OC)c(OC)c3)C1=C[C@H](COCc1ccccc1)O[C@@H]2C`: the activation is -0.02% (inactive). On to `COc1ccc2nc(-c3ccccn3)ccc2c1`, for which the activation was 20.9% (active). The value for `CCc1nnc(NC(=O)CSc2nc3ccccc3c(=O)n2CCCOC)s1` was 0.09% (inactive). The figure for `Cn1nc(-c2ccc(Cl)cc2)c2cc(C(=O)NCc3ccco3)sc21` is -17.3% (inactive); for `C=CCN1C(=O)[C@H](CC(=O)NCCCN2CCCC2=O)[C@@]2(C(=O)OCC)CCCC=C12` it is -0.44% (inactive); for `CCOC(=O)[C@]12CCCCC/C=C\1N(Cc1ccc(OC)cc1)C(=O)[C@H]2CC(=O)N1CCOCC1` it is 0.31% (inactive). Turning to `Cc1ccc(OCc2nnc(SC/C=C/c3ccccc3)n2Cc2ccco2)cc1`, the activation is 0.81% (inactive). As to `Cc1ccc(NC(=O)Cc2cccc(F)c2)c(S(=O)(=O)N2CCOCC2)c1`, the activation is -0.14% (inactive). As for `O=C1NC(c2cccc(Cl)c2)Nc2ccccc21` (centres undefined), the activation is 13.9% (active). In the case of `CCCCCCCCNS(=O)(=O)/C=C/c1cc(C)ccc1CNC(=O)OC(C)(C)C`, the activation is 0.37% (inactive).

On to `O=c1c(-c2ccccc2)coc2c(CN3CCOCC3)c(O)ccc12`, for which the activation was 45.3% (active). The value for `O=C(NC1CCCC1)C1CSCCS(=O)(=O)N1Cc1ccccc1` (centres undefined) was 0.33% (inactive); that for `NC(N)=Nc1nc(-c2ccccc2)c2cc(Cl)ccc2n1` was 14.3% (active); that for `COc1ccccc1NC(=O)C(C)OC(=O)c1ccc(-n2cnnn2)cc1` (centres undefined) was -0.16% (inactive). The value for `CC(C)N1CCCCC(NC(=O)c2ccc3ccccc3c2)C1=O` (centres undefined) was 0.11% (inactive); that for `Nn1c(SCC(=O)Nc2ccc(S(N)(=O)=O)cc2)nnc1-c1n[nH]c2c1CCC2` was -0.51% (inactive); that for `CC(C)(C)Nc1c(-c2cccs2)nc2ccccn12` was 27% (active). As to `COC(=O)[C@H](C(C)C)N1CCc2nnn(Cc3ccc(C)cc3)c2-c2ccccc2S1(=O)=O`, the activation was -0.1% (inactive). As to `CCc1c(C)c2ccc(OC3CCCCC3=O)cc2oc1=O` (centres undefined), the activation was 1.85% (inactive). In the case of `CCCCCCNC(=O)O[C@H]1CN(C(=O)OC(C)C)N(C(=O)OC(C)C)[C@@H]2CN(S(=O)(=O)c3ccc(C)cc3)C[C@]12O`, the activation is -0.38% (inactive). The figure for `O=C1OCCN1C(=O)[C@H]1[C@H](c2ccccc2)C(c2ccc(F)cc2)=NN1c1ccccc1` is -23.2% (inactive); for `CN(C(=O)C1CCOC1)c1nnc(-c2cccnc2)s1` (centres undefined) it is 1.7% (inactive); for `COc1ccc(-n2c(SCC(=O)Nc3ccc4cn[nH]c4c3)nnc2-c2cccnc2)cc1` it is -0.83% (inactive). As to `CC(=O)Oc1ccc2c(C)c(CC(C)O)c(=O)oc2c1` (centres undefined), the activation was 57.1% (active). The figure for `COc1ccc(N2CCN(CCNS(=O)(=O)c3ccc([N+](=O)[O-])cc3)CC2)cc1` is -0.14% (inactive); for `Cc1cccc(OCCNC(=O)CSc2ccc(C(F)(F)F)cc2[N+](=O)[O-])c1` it is 0.55% (inactive). For the compound `Nn1c(SCC(=O)Nc2cccc3ccccc23)nnc1-c1cc(-c2ccc(F)cc2)n[nH]1`, the activation was 0.42% (inactive). Consider `COc1ccnc(NC(=S)N2CCN(c3ncc(C(F)(F)F)cc3Cl)CC2)c1`, for which the activation was 0.32% (inactive).

Consider `COC(=O)C1(C)NC(c2ccccc2OC)C2C(=O)N(c3ccccc3)C(=O)C21` (centres undefined), for which the activation is 0.39% (inactive). In the case of `Oc1ccc2ccc3cccc[n+]3c2c1`, the activation was 16.2% (active). On to `COc1cc(C(=O)N2C(=O)c3cccc(N)c3C2=O)cc(OC)c1OC`, for which the activation was 50.3% (active). Turning to `CCCCNC(=O)CCn1c(=O)c2ccccc2n(Cc2cc(C)ccc2C)c1=O`, the activation was -0.3% (inactive). Consider `Cc1cc2c(nc1C)CCCN2C`, for which the activation is 38.3% (active).

On to `CN(CCc1ccccn1)S(=O)(=O)c1ccc2c3c(cccc13)C(=O)N2`, for which the activation was 41.6% (active). Consider `COc1cccc2cc(C(=O)N3CCN(C(=O)c4ccccc4)CC3)c(=O)oc12`, for which the activation was -0.14% (inactive). As for `Cc1ccc(-n2c(SCC(=O)Nc3cccc4ccccc34)nnc2-c2ccco2)cc1`, the activation was -0.44% (inactive). Turning to `CCOC(=O)C1=C(C)NC2=C(C(=O)CC(C)(C)C2)C1c1ccc2c(c1)OCO2` (centres undefined), the activation was 0.13% (inactive).

Take `CCC(C)[C@@H](C(=O)OC)N(CCc1cn(Cc2ccccc2)nn1)S(=O)(=O)c1ccccc1Br` (some centres undefined): the activation was 0.31% (inactive).

On to `COc1ccc2oc(=O)c(C(=O)N3CCCC3)cc2c1`, for which the activation is 21.5% (active). Take `Cc1cc(=O)[nH]c(SCC(=O)Nc2ccc(Cl)cc2C)n1`: the activation is -0.02% (inactive). In the case of `CC(=O)Nc1ccc(-c2cn3cccnc3n2)cc1`, the activation was 64.7% (active). In the case of `COc1ccccc1C(=O)NC1CCCCN(C(C)C)C1=O` (centres undefined), the activation was 0.9% (inactive). As for `O=C(c1cc(-c2ccco2)nc2ccccc12)N(Cc1nnc(-c2ccc(Cl)cc2)o1)C1CC1`, the activation is -60.5% (inactive).

With `O=C(NC1CCC1)c1ccc(C#Cc2cccc(F)c2)c[n+]1[O-]`, the activation was -0.32% (inactive). As for `COc1ccc(CNC(=O)COC(=O)C2=Cc3ccccc3OC2)cc1`, the activation is 31.2% (active). As to `CCCCN(CC)CCNC(=O)CCNC(=O)Cn1ccc2ccccc2c1=O`, the activation was -0.2% (inactive). Turning to `Cc1cc(N2CCN(C)CC2)nc2ccc(NC(=S)N3CCOCC3)cc12`, the activation was 7.61% (inactive). As to `O=C1NC(c2ccccc2)Oc2ccccc21` (centres undefined), the activation was -2.02% (inactive). In the case of `CC(C)[C@H](NC(=O)Nc1ccc(S(N)(=O)=O)cc1)C(=O)O`, the activation is -0.23% (inactive). For `COc1ccc(-c2cc(-c3nnc(SCc4ccc([N+](=O)[O-])cc4)n3N)[nH]n2)cc1`, the activation is 0.29% (inactive).

As for `CCOC(=O)c1oc2c(CN3CCN(C)CC3)c(O)ccc2c(=O)c1-c1ccc(Br)cc1`, the activation is 0.69% (inactive). With `Cc1ccc(CCNC(=O)c2ccc3nc4ccccc4c(=O)n3c2)cc1`, the activation was -5.82% (inactive).

Regarding `COc1cc(C(=O)NC(=S)NCc2ccco2)cc(OC)c1OC`, the activation was 0.52% (inactive).

In the case of `Cc1ccc(-n2c(SCC(=O)Nc3ccc(S(=O)(=O)Nc4nccs4)cc3)nnc2-c2cccnc2)cc1`, the activation is 0.82% (inactive). As to `CCCn1c(=NC(C)=O)c(C(=O)OCC)cc2c(=O)n3ccccc3nc21`, the activation is 24.2% (active).

As for `CCc1cc(=O)oc2cc(C)cc(OCC(=O)N3CCC[C@@H]3C(=O)O)c12`, the activation was 2.84% (inactive). Consider `Cc1ccc(C(=O)N(Cc2ccccn2)CC2CCCO2)cc1` (centres undefined), for which the activation is -0.88% (inactive). The figure for `CC(C)Cc1nc(Nc2ccc(S(=O)(=O)N3CCCC3)cc2)c2nnn(Cc3ccccc3)c2n1` is 18% (active); for `COC(=O)[C@]12C[C@H](CC(=O)NCc3ccccc3)C(=O)N(CCc3ccc(OC)c(OC)c3)C1=C[C@H](C(C)(C)C)O[C@@H]2C` it is 0.13% (inactive). In the case of `C=CCOc1cccc(C2NC(=O)c3ccccc3O2)c1` (centres undefined), the activation is -1.97% (inactive).

On to `CC1C(=O)C(C)C(c2ccc(O)cc2)NC1c1ccc(O)cc1` (centres undefined), for which the activation is 0.15% (inactive).

The values are drawn from PubChem BioAssay AID652039 (The Scripps Research Institute Molecular Screening Center, 2013).
